# High-throughput results: PubChem, Johns Hopkins Ion Channel Center
# Hits are enriched below; roughly 1.6% of the tested compounds scored in any of these assays.
# KCNQ2 inh = KCNQ2 (rat) channel inhibition. O88943. CHO-K1 KCNQ2, FluxOR thallium flux, 20 min; active compounds read low. B-score at 10 µM. 310,000 compounds, 1.1% hits;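 active = fluorescence ratio B-score at most minus 3 library SDs, with starting brightness B-score within 2 library SDs, cut at about -5.5 in these data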
# KCNQ2 enhance = enhances the rat KCNQ2 potassium channel; CHO-K1 KCNQ2, FluxOR thallium flux fluorescence; active compounds read high; B-score at 10 µM; O88943; AID 2239; 310,000 compounds, 0.54% hits;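 active = fluorescence ratio B-score at least 3 SD of library B-scores, with initial fluorescence B-score within 3 of them, cut at about 5.3 in these data; same plate scores as AID 2156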;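 also: B-score of peak minus minimum over baseline fluorescence ratio after K+ and Tl+ stimulus; positive B-score means potentiation of KCNQ2 with more thallium influx and brighter signal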
# Kir21 conf inh = confirmation of mouse Kir2.1 potassium channel inhibitors; 2,300 compounds, 41% hits; shares compounds with KCNQ2 enhance; AID 2032; Kir2.1-expressing cells, FluxOR thallium flux fluorescence; active compounds read low; Tl flux remaining, % of negative control (active compounds read low), % at 10 µM;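 active = Primary-screen hit whose thallium flux fell at least 3 control SD below untreated wells in both duplicates, with normal baseline fluorescence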;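 also: 0% = blank wells without stimulus and 100% = stimulated no-compound controls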
# HEK293 Tl flux = parental HEK293 activity in Kir2.1 inhibitor counter-screen; AID 2105; parental HEK293 cells, FluxOR thallium flux fluorescence; 0% = unstimulated blank wells; FluxOR signal as % of negative control (100 = no effect), % at 10 µM; shares compounds with KCNQ2 enhance; 2,300 compounds, 19% hits;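 active = dye signal at least 3 control SD above or below untreated wells in both duplicates, raw fluorescence within 3, either direction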;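 also: percent is based on the flux ratio of peak minus minimum fluorescence over baseline F0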
# CHO-K1 ctr = counter-screen for KCNQ2 potentiators: effect in parental CHO-K1 cells | AID 2282 | 1,200 compounds, 43% hits | shares compounds with KCNQ2 enhance | FluxOR thallium flux fluorescence; zero = vehicle mean+3SD, 100% = vehicle-minus-blank window | activity increase over 3SD of controls, % at 10 µM;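 active = signal rise of at least 3 SD above the untreated control mean, in both duplicate wells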;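 also: counter screen of KCNQ2 potentiator hits so any rise reflects channel-independent effects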
# KCNQ1 sel pot = human KCNQ1 counter-target activity of KCNQ2 potentiators; CHO KCNQ1 stable, FluxOR thallium flux fluorescence; beyond 3SD, as % of vehicle-control signal; shares compounds with KCNQ2 enhance; 1,200 compounds, 28% hits; activation over 3SD threshold, % at 10 µM; AID 2283;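 active = fluorescence ratio rise of at least 3 SD of vehicle wells above their mean, in both replicate wells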;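 also: 0% = vehicle mean plus 3 SD and 100% = vehicle minus unstimulated blank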
# KCNQ2 pot conf = confirmation of rat KCNQ2 potassium channel potentiators | shares compounds with KCNQ2 enhance | CHO-KCNQ2 cells, FluxOR thallium flux fluorescence | potentiation, less the hit threshold, % at 10 µM | 1,200 compounds, 68% hits;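 active = fluorescence ratio rising 3 SD or more over the vehicle control mean in both replicates, plus primary screen hit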;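 also: peak minus minimum thallium fluorescence divided by baseline after K/Tl stimulus; 0% = vehicle mean plus 3 SD and 100% = vehicle minus unstimulated blank difference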
# Kir2-1 sel = selectivity of KCNQ2 potentiators: effect on mouse Kir2.1; 1,200 compounds, 2% hits; AID 2345; activity over 3SD threshold, % at 10 µM; HEK293 Kir2.1, FluxOR thallium flux fluorescence; shares compounds with KCNQ2 enhance;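 active = fluorescence ratio rise of at least 3 SD above the vehicle-control mean, seen in both replicates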;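 also: 0% = vehicle mean plus 3 SD and 100% = vehicle minus no-stimulus blank window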
# KCNQ2 W236L pot = KCNQ2 potentiators acting on retigabine-insensitive rat KCNQ2 W236L mutant. shares compounds with KCNQ2 enhance. CHO KCNQ2-W236L, automated patch clamp current. current increase over 3SD of negative controls (%), active compounds read high, % at 25 µM. 940 compounds, 10% hits;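 active = current increase at least 3 SD of the untreated controls above them in both duplicate recordings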
# Target sequence (O88943 whole entry W236L, looked up): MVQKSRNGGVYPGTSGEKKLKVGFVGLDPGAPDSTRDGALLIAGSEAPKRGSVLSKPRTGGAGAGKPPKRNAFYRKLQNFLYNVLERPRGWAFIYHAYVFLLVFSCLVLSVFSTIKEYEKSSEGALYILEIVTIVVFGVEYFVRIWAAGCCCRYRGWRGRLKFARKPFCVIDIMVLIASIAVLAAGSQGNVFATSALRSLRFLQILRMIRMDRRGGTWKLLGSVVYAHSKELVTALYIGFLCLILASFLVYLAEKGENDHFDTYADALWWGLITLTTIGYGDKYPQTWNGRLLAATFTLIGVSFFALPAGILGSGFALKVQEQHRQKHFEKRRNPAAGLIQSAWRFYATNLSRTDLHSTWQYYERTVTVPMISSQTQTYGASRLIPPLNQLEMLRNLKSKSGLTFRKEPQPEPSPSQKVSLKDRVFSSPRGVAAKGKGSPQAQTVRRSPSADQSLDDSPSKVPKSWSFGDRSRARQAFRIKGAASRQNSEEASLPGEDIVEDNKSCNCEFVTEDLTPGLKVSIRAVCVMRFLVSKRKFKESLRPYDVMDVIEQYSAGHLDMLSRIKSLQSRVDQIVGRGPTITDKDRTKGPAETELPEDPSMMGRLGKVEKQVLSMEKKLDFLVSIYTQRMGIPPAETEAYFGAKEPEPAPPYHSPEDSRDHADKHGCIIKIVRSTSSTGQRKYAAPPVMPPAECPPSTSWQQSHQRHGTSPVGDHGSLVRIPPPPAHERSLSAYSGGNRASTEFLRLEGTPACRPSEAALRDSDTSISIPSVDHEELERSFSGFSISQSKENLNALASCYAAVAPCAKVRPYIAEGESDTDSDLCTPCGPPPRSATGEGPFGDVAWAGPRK
# Starred values were filed as active, the others as inactive; i = inactive; . = no result given.
SMILES,KCNQ2 inh,KCNQ2 enhance,Kir21 conf inh,HEK293 Tl flux,others
CC1=NN(c2cccc(C(=O)O)c2)C(=O)/C1=C\C=C/c1ccccc1,i,7.2*,i,i,CHO-K1 ctr=33*;KCNQ1 sel pot=-2;KCNQ2 pot conf=36*;Kir2-1 sel=-62;KCNQ2 W236L pot=i
C/C(=C\C(=O)c1ccccc1)NNC(=O)c1ccc(Cl)cc1,i,18*,i,i,CHO-K1 ctr=-14;KCNQ1 sel pot=-14;KCNQ2 pot conf=-5;Kir2-1 sel=-45;KCNQ2 W236L pot=i
CCCCOc1ccc(CSC(=N)N)cc1Cl,i,.,28%*,i,
COc1ccccc1/C=C(/C(=O)OCC(=O)Nc1ccccc1C(C)C)c1ccccc1,i,.,.,.,
COc1ccc(Cl)cc1C(=O)NCCN(C)C,i,0.4,.,.,
CC(C)Nc1nc(-c2ccccc2)nnc1-c1ccccc1,i,0.17,.,.,
O=C1CN(S(=O)(=O)c2ccc(Br)cc2)c2ccccc2N1,i,.,.,.,
COc1cc(C(=S)N2CCCCC2)ccc1OCC(=O)N1CCCC1,i,0.68,.,.,
Cc1ccc(-c2cc(C(=O)NC3CCCCC3)no2)cc1,i,.,.,.,
OC(CNCc1ccccc1)(c1ccccc1)c1ccccc1,i,.,.,.,
CC(C)Cn1c(=O)c(C(=O)NCc2ccccn2)c(O)c2ccccc21,i,15*,i,i,CHO-K1 ctr=-16;KCNQ1 sel pot=-14;KCNQ2 pot conf=-13;Kir2-1 sel=-27
COC(=O)CSc1nc2c(c(-c3ccc(C)o3)c1C#N)CCCC2,i,22*,i,i,CHO-K1 ctr=-21;KCNQ1 sel pot=-11;KCNQ2 pot conf=41*;Kir2-1 sel=-37;KCNQ2 W236L pot=i
Cc1ccc(CN(Cc2cccnc2)C(=O)CN2C(=O)COc3ccccc32)o1,i,.,.,.,
COc1ccc(-c2cc(C(=O)N(C)Cc3ccccc3F)c3ccccc3n2)cc1OC,i,.,.,.,
CC(C)c1ccc(/C=N/NC(=O)c2cccc(Cl)c2)cc1,i,.,.,.,
CSCCC(NC(=O)c1ccccc1Cl)C(=O)N1CCC1 (configuration not stated),i,0.67,.,.,
Cc1ccccc1CSCc1nc2ccccc2[nH]1,i,.,.,.,
CCCCN(Cc1cccs1)S(=O)(=O)c1csc(C(N)=O)c1,i,.,46%*,i,
CCOC(=O)c1c(CN2CCOCC2)n(-c2ccccc2)c2cc(Br)c(OC)cc12,i,.,.,.,
CC(=O)c1ccc(NC(=O)c2ccc3nc(-c4ccco4)c(-c4ccco4)nc3c2)cc1,i,.,.,.,
O=c1c2ccccc2sc2ccc(C#CC3(O)CCCCC3)cc12,i,.,.,.,
COC1(OC)N=C(N)C2(C#N)C(c3ccc(F)cc3)C12C#N (configuration not stated),i,1.8,.,.,
CCOc1ccc(NC(=S)NC(=O)c2ccco2)cc1,i,7.8*,i,163%*,CHO-K1 ctr=-8;KCNQ1 sel pot=38*;KCNQ2 pot conf=23*;Kir2-1 sel=-19;KCNQ2 W236L pot=i
Cc1ccc(-n2ncc(C(=O)Nc3cc(Cl)cc(Cl)c3)c2C2CCNCC2)cc1C,i,.,i,i,
O=C(CSc1cnc2ccccc2n1)NC1CCCC1,i,0.53,.,.,
O=S(=O)(Nc1ccc(F)cc1Cl)c1ccc(-c2cnc(C3CC3)o2)cc1,i,.,.,.,
COc1ccccc1N1CCN(Cc2ccc(OC)c(OC)c2OC)CC1,i,.,.,.,
